Assay outcomes (PubChem BioAssay)
ELG1 genotox: qHTS screen for small molecules that induce genotoxicity in human embryonic kidney (HEK293T) cells expressing luciferase-tagged ELG1. HEK293T ELG1-luciferase reporter, luminescence, 16 h. hit rate 1.3% among 330,000. Potency, µM (top dose mostly 46 µM), for inactives: at the highest dose activity change, positive = activation, most hits filed as activators; also: % of control where 0% means no effect; nearly all actives have a fitted effect of over 60% in size
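HEK293T cells expressing luciferase-tagged ELG1 were exposed to compound or DMSO vehicle for 16 hr at 37 °C and 5% CO2. Luciferase activity was then measured with ONE-Glo after 30 min at room temperature.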
SMN2 splice enh: qHTS Assay for Enhancers of SMN2 Splice Variant Expression; HEK293 SMN2-luciferase splicing reporter, luminescence, 30-36 h; Potency, µM (top dose mostly 46.1 µM), without a hit: top-dose activity change, positive = activation, most hits filed as activators; hit rate 2.8% among 210,000; also: % of control where 0% means no effect; nearly all actives have a fitted effect of over 55% in size
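HEK293 cells carry an SMN2 minigene-luciferase reporter in which exon 7 inclusion puts luciferase in frame. Cells were seeded at 2000 cells/well, attached for 10-12 hours, then exposed to compounds for 30-36 hours at 37C before ONE-Glo luminescence.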
NPC1 prom act: qHTS Assay for NPC1 Promoter Activators. Potency, µM (series often up to 9.22 µM), for the others: at the top dose activation, usual class: activators. hit rate 2.4% among 320,000. Huh7 NPC1 promoter luciferase reporter, 24 h. AID 485313, 2010; also: % of control where 0% means no effect; nearly all actives have a fitted effect of over 60% in size
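NPC1 promoter–luciferase Huh7 cells; 24 h compound; luminescence.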
FLuc modulator: qHTS profiling assay for firefly luciferase inhibitor/activator using purifed enzyme and Km concentrations of substrates (counterscreen for miR-21 project) | hit rate 6.9% among 360,000 | purified FLuc, Km substrates, luminescence inhibition | Potency, µM (series often up to 57.5 µM), without a hit: at the highest dose activity change, negative = inhibition, hits mostly inhibitors;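 also: plate controls were vehicle for no effect and reference inhibitor for full effect; nearly all actives have a fitted effect of over 55% in size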
Target sequence (P08659 whole entry, looked up): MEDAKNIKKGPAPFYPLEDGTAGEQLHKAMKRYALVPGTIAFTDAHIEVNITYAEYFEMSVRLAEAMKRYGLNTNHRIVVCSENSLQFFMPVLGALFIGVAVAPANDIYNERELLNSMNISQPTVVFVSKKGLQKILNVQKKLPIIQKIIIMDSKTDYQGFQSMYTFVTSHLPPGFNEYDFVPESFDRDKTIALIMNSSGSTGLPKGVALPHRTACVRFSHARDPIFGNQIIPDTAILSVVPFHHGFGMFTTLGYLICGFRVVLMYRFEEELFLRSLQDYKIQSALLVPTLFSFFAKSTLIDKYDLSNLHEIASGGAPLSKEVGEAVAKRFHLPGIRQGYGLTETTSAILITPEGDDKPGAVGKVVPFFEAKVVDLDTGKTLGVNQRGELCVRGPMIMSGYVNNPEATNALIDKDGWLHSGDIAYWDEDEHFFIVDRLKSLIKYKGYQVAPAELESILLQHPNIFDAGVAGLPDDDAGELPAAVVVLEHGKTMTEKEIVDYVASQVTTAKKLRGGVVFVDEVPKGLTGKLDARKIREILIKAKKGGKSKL
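Purified P. pyralis luciferase, 10 nM final, with Km-level 10 uM D-luciferin and 10 uM ATP in 50 mM Tris acetate pH 7.5, 10 mM Mg acetate, 0.01% Tween-20, 0.05% BSA; 6-point qHTS titration about 60 µM downward; luminescence read.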
Rab9 promoter act: qHTS Assay for Rab9 Promoter Activators | hit rate 2.8% among 320,000 | Potency, µM (series often up to 9.22 µM), for inactives: at the top dose activation, negative = inhibition, hits mostly activators | Huh7 Rab9 promoter-luciferase reporter, luminescence, 24 h | AID 485297, 2010; also: % of control where 0% means no effect; nearly all actives have a fitted effect of over 60% in size
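Cell-based reporter: Huh7 stable for Rab9 promoter-driven luciferase, plated in reduced-serum medium with 10% FBS at 1500 cells/well, compound-treated 24 h at 37 °C, luminescence read after 10 min reagent.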
Luc counter: Counterscreen for Luciferase (Kinase-Glo TM) Inhibition; Luciferin 4-monooxygenase (Photuris pensylvanica), Q27757; Kinase-Glo luciferase, ATP luminescence, 8 min; Potency, µM (top dose mostly 38.3 µM), for inactives: at the highest dose activity change, negative = inhibition, hits mostly inhibitors; hit rate 0.28% among 200,000; AID 1379, 2008; also: % is scaled to controls: 0 for no effect and ±100 for the full control effect; nearly all actives have a fitted effect of over 60% in size
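Inhibition of Kinase-Glo luciferase light generation was assessed at 10 uM ATP in pH 7.2 imidazole buffer, with luminescence measured after eight minutes at ambient temperature.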
The depositor's hits bear a star; ? = inconclusive; . = not tested or not shown; [ ] = another dose, or the depositor's remark. An excerpt weighted towards active compounds, which were near 7.3% of everything screened. Calls follow the shape of the dose curve; as a rule, active = well fitted curve in the direction sought with a large enough effect; inconclusive = small, poorly fitted or top-dose-only effect, or another doubt; inactive = no such curve, though single readings can be large; an effect the other way counts as inactive or inconclusive. Potency is read from the fitted curve at half-maximal effect.

SMILES	ELG1 genotox	SMN2 splice enh	NPC1 prom act	FLuc modulator	Rab9 promoter act	Luc counter
Cc1ccc(C)c(OCCC(=O)NCCc2ccc(Cl)cc2)c1	-4%	.	0%	3%	-3%	.
Cc1cccc(-c2noc(-c3ccccc3C(=O)NCc3ccco3)n2)c1	1%	.	?	9.5µM*	?	.
CC(=O)Nc1ccc(CN2CCCCCCC2)cc1	1%	12%	1%	-1%	1%	1%
CCCCc1c(C)c2ccc(OCC(C)=O)cc2oc1=O	5.2µM*	16µM*	3.2µM*	19µM*	2.8µM*	-21%
Clc1ccc(-c2noc(CN3CCCCC3)n2)cc1	.	-3%[9.22 µM]	.	.	.	0%[7.66 µM]
O=C(c1ccc(Cl)cc1)c1cnc(-c2ccccc2)s1	13%	3%	2.2µM*	?	2.8µM*	-6%
COc1cc(NC(=O)c2cccs2)c(OC)cc1NC(=O)c1ccco1	-1%	-22%	-1%	-9%	2%	0%
CCNC(=S)N/N=C/c1sc(N2CCCCC2)nc1-c1cccs1	?	.	26%	1.9µM*	?	11µM*
O=C(Nc1nc2ccccc2[nH]1)c1cccc([N+](=O)[O-])c1	9%	11µM*	3.5µM*	?	1.4µM*	-7%
COc1cccc(C(=O)Nc2cccc(NC(=O)c3ccccc3Cl)c2)c1	-8%	.	-1%	15µM*	10%	.
CCOC(=O)c1c(NC(=O)CSc2nnnn2-c2ccccc2OCC)sc2c1CC(C)(C)NC2(C)C	1%	.	-6%	-2%	1%	.
Cc1cccc(-n2ncc3c(NCCCO)ncnc32)c1	3.7µM*	11µM*	2.5µM*	6.7µM*	1.1µM*	-2%
CC1CCN(C(=O)C(C)Sc2nc(-c3ccccc3)cc(C(F)(F)F)n2)CC1 (stereo not drawn)	-11%	-20%	-5%	-7%	-2%	-4%
COc1ccc(C(=O)Nc2cc(OC)cc3cccnc23)cc1	1%	.	0%	7.6µM*	1%[1.84 µM]	.
O=P(c1ccccc1)(c1ccccc1)c1cc(Br)cc(Br)c1OCCO	-2%	.	-8%	1%	-13%	.
COc1cccc2cc(C(=O)OCC(=O)NCc3ccc4c(c3)OCO4)c(=O)oc12	?	.	-2%	11µM*	2%	.
O=C(Nc1nnc(-c2cccc(F)c2)s1)Nc1ccccc1F	?	22%	?	?	?	1%
CCCN(CC(=O)Nc1ccc(F)c(F)c1F)C(=O)c1ccc2c(=O)n3c(nc2c1)CCC3	-7%	.	-1%	2%	-4%	.
O=C(CSc1nccn1Cc1ccccc1)Nc1ccc2c(c1)OCCO2	.	.	.	13µM*	.	.
COC(=O)c1ccc2c(=O)n(CC3CCCO3)c(SCC(=O)Nc3ccccc3OC)nc2c1 (stereo not drawn)	0%	6%	4%	6.7µM*	-4%	3%
COc1cccc(NC(=O)Cn2c(=O)n(-c3ccc(Cl)cc3)c(=O)c3sc4ccccc4c32)c1	.	8%	.	4%	.	.
O=C(Nc1cccc(NC(=O)c2cccnc2)c1)c1cccnc1	-13%	-16%	3%	-9%	2%	-2%
CCOC(=O)Cn1cc(C(=O)OC)c2ccccc21	18%	-5%	-2%	-1%	-5%	2%
O=C(N/N=C/c1c[nH]c2ccccc12)c1cc(-c2cccc3ccccc23)n[nH]1	-2%	18%	-12%	15µM*	-1%	2%
COCCNC(=O)CN(C(=O)CCC(=O)Nc1ccccn1)c1cc(C)ccc1C	-3%	.	0%	1%	-2%	.
SMILES	ELG1 genotox	SMN2 splice enh	NPC1 prom act	FLuc modulator	Rab9 promoter act	Luc counter
O=C(O)c1ccc(N/N=C/c2cccc(C(F)(F)F)c2)cc1	?	.	0.56µM*	3.4µM*	0.63µM*	.
COCCN=c1scc(-c2cccs2)n1/N=C(\C)c1ccco1	12%	?	?	9.5µM*	2.5µM*	-1%
COc1ccc(N(C(=O)c2ccccc2C)S(=O)(=O)c2ccc(Cl)cc2)cc1	.	23%	.	-1%	.	.
CC(=O)Nc1cccc(NC(=O)c2cccc(OCc3ccccc3)c2)c1	-3%	.	8%	27µM*	1%	.
CN(Cc1ccccc1)S(=O)(=O)c1ccc2[nH]cc(C(=O)NCC3CCCO3)c(=O)c2c1 (stereo not drawn)	?	12%	3.2µM*	11µM*	2.8µM*	-2%
COC(=O)c1sccc1NC(=O)c1cccs1	2%	.	-4%	6%	1%	.
COCCn1c(C)cc(C(=O)CSc2nnnn2C2CCCC2)c1C	?	.	0.1µM*	0.085µM*	?	.
COC(=O)Cn1c(=NC(=O)c2ccc3c(c2)OCCO3)sc2ccccc21	.	.	.	8.5µM*	.	.
Cc1nc2cc(-c3cccc(F)c3)nn2c(C)c1CCC(=O)NCCc1ccccc1	.	3%	.	-13%	.	.
C(=N\n1cnnc1)/c1ccc2ncccc2c1	0%	-7%	-6%	3%	4%	-2%
CN1/C(=C/C(=O)C2CCC2)Sc2ccccc21	?	?	?	17µM*	?	?
Cc1ccc(O)c(NC(=O)c2cccc(S(=O)(=O)N3CCCCC3)c2)c1	-1%	4.5µM*	0%	-9%	-2%	0%
COc1ccc(Sc2ccc(/C=C3\C(=O)NN(c4ccccc4)C3=O)o2)cc1	4%	0%	-3%	-17%	-7%	0%
COC(=O)Nc1nnc(-c2ccco2)s1	5%	.	4%	-15%	15%	.
Cc1ccc2nc(-c3ccncc3)[nH]c2c1	12µM*	.	2.2µM*	8.5µM*	?	.
NNc1nc2c(-c3ccc(Cl)cc3)nnn2c2ccccc12	13%	13µM*	4µM*	?	2.5µM*	-10%
CCOC(=O)C(CC)Sc1nnc(COc2ccc(C)cc2)n1-c1ccccc1 (stereo not drawn)	-9%	-33%	-1%	-1%	0%	6%
O=C(/C=C/c1ccco1)Nc1ccc2c(c1)OCO2	?	10µM*	1.8µM*	6µM*	0.79µM*	-19%
CSc1nsc(SCC(=O)Nc2ccc(NC(C)=O)cc2)n1	3%	.	2%	-10%	-4%	.
CCOC(=O)c1sc(=NC(=O)c2ccc(C)cc2)n(C)c1C	?	22µM*	19%	?	?	0%
O=C(Nc1ccncc1)c1cccs1	-1%	14%	-1%	3%	3%	-11%
CCCC(=O)Nc1ccc(C(=O)Nc2cccc(OC)c2)cc1	12%	-7%	21%	?	12%	-19%
